Pf growth 48h – Primary qHTS for delayed death inhibitors of the malarial parasite plastid, 48 hour incubation. P. falciparum luciferase growth in erythrocytes, 48 h. Potency, µM (series often up to 28.7 µM), for the others: top-dose activity change, negative = inhibition, most hits filed as inhibitors. hit rate 5.9% among 310,000. AID 504832, 2011; also: potency is read from the fitted curve at half-maximal effect; % is scaled to controls: 0 for no effect and ±100 for the full control effect
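Erythrocytes infected with P. falciparum carrying an integrated firefly luciferase reporter (2% hematocrit, 0.1% parasitemia final) were exposed to compounds in RPMI 1640 with 0.5% Albumax at 37 C, 5% CO2. Growth inhibition was scored as reduced luminescence.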
HCMV antiviral – qHTS Assay for inhibitors of the human cytomegalovirus (HCMV); HFF cells, HCMV-luciferase reporter, 72 h; stronger effect = lower value; activity change, negative = inhibition, % at 57.5 µM; hit rate 4.5% among 410,000; in the data active = activity change below about -60%; inconclusive = no clear call, values can overlap the other calls; inactive = above about -39%; also: % is scaled to controls: 0 for no effect and ±100 for the full control effect
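After 16 h attachment at 37C, HFF cells received test compound and HCMV-luciferase (1 PFU/cell); reporter luminescence read 72 h later, data normalized against buffer-only and known inhibitor Salinomycin.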
Shiga inhibitor – A qHTS for Small Molecule Inhibitors of Shiga Toxin; inhibition, % at 38.7 µM; AID 2315, 2010; Vero cells, Shiga toxin protein synthesis inhibition reporter; hit rate 9.2% among 290,000; in the data active = inhibition mostly above about 28%, no sharp cut-off; inactive = mostly below about 43%; also: 0% is about no effect
Pf growth 96h – Primary qHTS for delayed death inhibitors of the malarial parasite plastid, 96 hour incubation; hit rate 6.9% among 320,000; Potency, µM (highest dose often 28.7 µM), without a hit: at the highest dose activity change, negative = inhibition, hits mostly inhibitors; P. falciparum luciferase reporter growth, 96 h; also: potency is read from the fitted curve at half-maximal effect; % is scaled to controls: 0 for no effect and ±100 for the full control effect
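Delayed-death screen, second-generation endpoint: infected erythrocytes, 2% hematocrit, 0.05% parasitemia final; 96 hours at 37 C, 5% CO2; luciferase detection reagent; luminescence decrease equals reduced growth.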
CHX counter – Cycloheximide Counterscreen for Small Molecule Inhibitors of Shiga Toxin | cell reporter, cycloheximide protein synthesis inhibition counterscreen | max response, % | hit rate 12% among 300,000 | AID 2314, 2010; in the data active = max response mostly above about 13%, no sharp cut-off; inactive = mostly below about 14%; also: read at 38.3 µM for the half of the compounds with a filed dose; 0% is about no effect
The depositor's hits bear a star; ! = not confirmed by another sample. Rows were chosen to be rich in hits. Some 20% of all compounds tested hit in one or more screens of this group. Unless noted, calls follow the shape of the dose curve; as a rule, active = well fitted inhibition curve with a large enough effect; inconclusive = small, poorly fitted or top-dose-only effect, or another doubt; inactive = no such curve, though single readings can be large or run the other way.

Screening CC1CCN(C(=O)Cn2c(=O)n(Cc3ccco3)c(=O)c3sccc32)CC1 returned Pf growth 48h -15%, HCMV antiviral -5, Shiga inhibitor -4, Pf growth 96h -9% and CHX counter -3.
Screening CC1CN(Cc2nc3c(c(=O)[nH]c(=O)n3C)n2CCCc2ccccc2)CC(C)O1 (stereo not drawn) returned Pf growth 48h -18%, HCMV antiviral 56, Shiga inhibitor -3, Pf growth 96h -10% and CHX counter -4.
Screening COc1cccc(C(=O)c2cn(CC(=O)NCc3ccco3)c3nc(C)ccc3c2=O)c1 returned Pf growth 48h -18%, HCMV antiviral -7, Shiga inhibitor -11, Pf growth 96h 4.1µM* and CHX counter -2.
`CC(=O)N1CCC(=NNc2nc3ccccc3[nH]2)CC1` gave Pf growth 48h inconclusive, HCMV antiviral -15, Shiga inhibitor 35*, Pf growth 96h inconclusive and CHX counter 31*.
Cc1ccc(S(=O)(=O)CC(=O)Nc2ccc(S(=O)(=O)Nc3ccccn3)cc2)cc1 was read as Pf growth 48h -20%, HCMV antiviral 9, Shiga inhibitor 22, Pf growth 96h 10% and CHX counter -6.
CC(NC(=O)c1cc(-c2ccc(Cl)cc2)on1)c1ccccc1 (stereo not drawn) was read as HCMV antiviral 7.
`COC(=O)C1C(=O)c2c([nH]c(C(=O)OC3CCCCC3)c2C)CC1C` (stereo not drawn) gave Pf growth 48h 79%, HCMV antiviral 27, Shiga inhibitor 42*, Pf growth 96h -14% and CHX counter 31*.
Screening CCOC(=O)C1CCCN(S(=O)(=O)c2csc(C(N)=O)c2)C1 (stereo not drawn) returned HCMV antiviral -4.
Screening COc1ccc(/C(C)=N/Nc2nc(C)c(C(C)=O)s2)cc1 returned Pf growth 48h inconclusive, HCMV antiviral 23, Shiga inhibitor 65*, Pf growth 96h 3% and CHX counter 12*.
Screening CCOC(=O)c1cc2c(=O)n3ccccc3nc2n(C(C)C)c1=NC(=O)C(C)(C)Oc1ccc(Cl)cc1 returned HCMV antiviral 12.
COc1ccc(CNC(=O)c2sc(=O)n(Cc3ccc(S(=O)(=O)N(C)C)cc3)c2C)cc1 was read as HCMV antiviral -27.
For CCN1C(=NCC2CC2)N[C@@H](c2cccc(C(F)(F)F)c2)C(C(=O)OC)=C1C the results were Pf growth 48h inconclusive, Shiga inhibitor 3, Pf growth 96h 12µM* and CHX counter -2.
Cc1ccccc1Nc1nc(-c2cccnc2)nc2ccccc12 was read as Pf growth 48h inconclusive, HCMV antiviral 10, Shiga inhibitor 13, Pf growth 96h inconclusive and CHX counter 1.
CC(C)(C)OC(=O)N[C@@H](Cc1ccccc1)C(=O)N1CCC(C(=O)O)CC1 was read as Pf growth 48h 5%, HCMV antiviral -22, Shiga inhibitor -2, Pf growth 96h 32% and CHX counter -4.
Screening O=C(Nc1ccc(N2CCN(C(=O)c3cccs3)CC2)cc1)c1ccco1 returned Pf growth 48h -15%, HCMV antiviral 28, Shiga inhibitor 31, Pf growth 96h inconclusive and CHX counter 2.
COc1ccc(NC(=O)c2cccc(F)c2)cc1Cl was read as HCMV antiviral -10, Shiga inhibitor 57*, Pf growth 96h 216% and CHX counter 20*.
For Cc1cc(C)n(-c2ccc(C(=O)N3CCN(S(=O)(=O)c4ccc(Cl)cc4)CC3)cc2)n1 the results were Pf growth 48h 10µM*, HCMV antiviral -11 and Pf growth 96h 2.6µM*.
Screening O=Cc1c(N2CCN(c3ccccc3)CC2)nc2ccccn2c1=O returned Pf growth 48h 13%, HCMV antiviral 23, Shiga inhibitor 54*, Pf growth 96h inconclusive and CHX counter 31*.
`Nc1ccccc1C(=O)NNC1=C(C(=O)C(F)(F)F)CCC1` gave Pf growth 48h inconclusive, HCMV antiviral -85*, Shiga inhibitor 95*, Pf growth 96h 59% and CHX counter 46*.
For C/C(=N\N1CCN(Cc2ccccc2)CC1)c1ccco1 the results were Pf growth 48h 27%, HCMV antiviral -38, Shiga inhibitor 53*, Pf growth 96h 0% and CHX counter 15.
For Cc1[nH][nH]c(=O)c1C(c1cc([N+](=O)[O-])ccc1O)c1c(C)[nH][nH]c1=O the results were Pf growth 48h inconclusive, HCMV antiviral -23, Shiga inhibitor -12, Pf growth 96h 125% and CHX counter -1.
COc1ccc(S(=O)(=O)c2c(C)c(NS(=O)(=O)c3ccccc3)cc(C)c2O)cc1 was read as Pf growth 48h 3%, HCMV antiviral -63*!, Shiga inhibitor 9, Pf growth 96h inconclusive and CHX counter 1.
`O=C(Cn1c(=O)nc(-c2ccccc2)c2ccccc21)NCc1ccc(Cl)cc1` gave HCMV antiviral -94*.
Screening Cc1ccc(Nc2nc(N)nc(CN3CCc4ccccc4C3)n2)cc1 returned Pf growth 48h inconclusive, HCMV antiviral 19, Shiga inhibitor 7, Pf growth 96h -2% and CHX counter 10.
`O=C(c1ccccc1)C1CCN(C(=O)c2ccco2)CC1` gave Pf growth 48h 67%, HCMV antiviral 6, Shiga inhibitor 25, Pf growth 96h 45% and CHX counter 8.
CC1=NCC(C)c2c1[nH]c1ccccc21 (stereo not drawn) was read as Pf growth 48h 11%, HCMV antiviral -6, Shiga inhibitor -12, Pf growth 96h inconclusive and CHX counter 3.
Cc1ccc(-n2nnnc2Sc2nc([N+](=O)[O-])nn2C)cc1C was read as Pf growth 48h 3.3µM*, HCMV antiviral -17, Shiga inhibitor 22, Pf growth 96h inconclusive and CHX counter -1.
Screening CCc1nnc(NC(=O)CSc2nnc(CSc3nc(C)cc(C)n3)n2C)s1 returned Pf growth 48h 9%, HCMV antiviral 132, Shiga inhibitor -16, Pf growth 96h inconclusive and CHX counter -2.
Cc1ccc(Cn2ncc3c(N4CCN(C)CC4)ncnc32)cc1 was read as Pf growth 48h -12%, HCMV antiviral -7, Shiga inhibitor 14, Pf growth 96h 7.4µM* and CHX counter -5.
`COc1ccc(CN2CCCCCC2)cc1Br` gave Pf growth 48h 3%, HCMV antiviral 4, Shiga inhibitor 4, Pf growth 96h 15% and CHX counter -2.
`CC(C)(C)c1cc(CCC(=O)NNC(=S)NC(=O)c2ccccc2)cc(C(C)(C)C)c1O` gave Pf growth 48h 13µM*, Shiga inhibitor 7, Pf growth 96h inconclusive and CHX counter -1.
For O=C(COC(=O)Cc1ccc(S(=O)(=O)N2CCOCC2)s1)Nc1ccc(F)cc1F the results were HCMV antiviral 30.
`CN(C)CC(=O)N1c2ccccc2CCc2ccc(NC(=O)c3ccc(N)cc3)cc21` gave Pf growth 48h 5.9µM*, HCMV antiviral inconclusive, Shiga inhibitor 4, Pf growth 96h 65% and CHX counter 4.
`COc1ccccc1Nc1ncccc1C(=O)O` gave Pf growth 48h 11%, HCMV antiviral 90, Shiga inhibitor 17, Pf growth 96h 9.3µM* and CHX counter -1.

Screening results (PubChem BioAssay)
